Measurements reported in PubChem BioAssay AID1159580 (chemical genetic matrix, 2015).
Among all 5,500 compounds or so, about 2,000 (36%) were called active. Inconclusive results (about 18%) are left out. Rule as the data show it: active = normalized growth mostly below about 0.91 (no sharp cut-off); inconclusive = no clear call, values can overlap the other calls; inactive = mostly above about 0.92. This is one part of the list.

Test: chemical genetic growth profiling, strain panel (AID 1159580);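 also: tested at 20 µM; growth read once vehicle control cultures reached saturation at 30 °C; 1 = growth at the plate median or of vehicle wells; lower values mean less growth of the strain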
Details: growth OD

Measured: normalized growth

Cc1c(NC(=O)c2cccnc2)c(=O)n(-c2ccccc2)n1C
inactive: S. cerevisiae deletion strains, locus YJR066W, strain TOR1, stronger effect = lower value 0.958 | S. cerevisiae deletion strains, locus YJR075W, strain HOC1, stronger effect = lower value 0.99 | S. cerevisiae deletion strains, locus YKL009W, strain mrt4, stronger effect = lower value 0.958 | S. cerevisiae deletion strains, locus YKL068W, stronger effect = lower value 0.99 | S. cerevisiae deletion strains, locus YKL085W, strain MDH1 (second series), stronger effect = lower value 0.988 | S. cerevisiae deletion strains, locus YKL085W, strain MDH1, stronger effect = lower value 0.988 | S. cerevisiae deletion strains, locus YKL160W, strain elf1, stronger effect = lower value 1.02 | S. cerevisiae deletion strains, locus YKL190W, strain CNB1, stronger effect = lower value 0.989 | S. cerevisiae deletion strains, locus YKR001C, strain vps1, stronger effect = lower value 0.991 | S. cerevisiae deletion strains, locus YKR026C, strain gcn3, stronger effect = lower value 0.997 | S. cerevisiae deletion strains, locus YKR091W, strain srl3, stronger effect = lower value 1 | S. cerevisiae deletion strains, locus YLL001W, strain dnm1, stronger effect = lower value 0.986 | S. cerevisiae deletion strains, locus YLL026W, stronger effect = lower value 0.993 | S. cerevisiae deletion strains, locus YLL041C, strain sdh2, stronger effect = lower value 0.996 | S. cerevisiae deletion strains, locus YLR027C, strain aat2, stronger effect = lower value 1 | S. cerevisiae deletion strains, locus YLR039C, strain RIC1, stronger effect = lower value 0.974 | S. cerevisiae deletion strains, locus YLR058C, strain SHM2, stronger effect = lower value 0.982 | S. cerevisiae deletion strains, locus YLR102C, strain apc9, stronger effect = lower value 0.989 | S. cerevisiae deletion strains, locus YLR113W, strain HOG1, stronger effect = lower value 1.06 | S. cerevisiae deletion strains, locus YLR221C, strain rsa3, stronger effect = lower value 1.01 | S. cerevisiae deletion strains, locus YLR258W, strain gsy2, stronger effect = lower value 0.997 | S. cerevisiae deletion strains, locus YLR262C, strain YPT6 (second series), stronger effect = lower value 1.02 | S. cerevisiae deletion strains, locus YLR262C, strain YPT6, stronger effect = lower value 0.961 | S. cerevisiae deletion strains, locus YLR268W, strain sec22, stronger effect = lower value 0.982 | S. cerevisiae deletion strains, locus YLR320W, strain mms22, stronger effect = lower value 1 | S. cerevisiae deletion strains, locus YLR330W, strain CHS5, stronger effect = lower value 1 | S. cerevisiae deletion strains, locus YLR342W, strain FKS1 (second series), stronger effect = lower value 1.09 | S. cerevisiae deletion strains, locus YLR342W, strain FKS1, stronger effect = lower value 1 | S. cerevisiae deletion strains, locus YLR357W, strain rsc2, stronger effect = lower value 0.963 | S. cerevisiae deletion strains, locus YLR370C, strain arc18, stronger effect = lower value 1 | S. cerevisiae deletion strains, locus YLR371W, strain rom2, stronger effect = lower value 0.998 | S. cerevisiae deletion strains, locus YLR384C, strain iki3, stronger effect = lower value 0.999 | S. cerevisiae deletion strains, locus YLR418C, strain cdc73, stronger effect = lower value 1.01 | S. cerevisiae deletion strains, locus YML016C, strain PPZ1, stronger effect = lower value 0.994 | S. cerevisiae deletion strains, locus YML032C, strain rad52, stronger effect = lower value 0.971 | S. cerevisiae deletion strains, locus YML120C, strain ndi1, stronger effect = lower value 1.02 | S. cerevisiae deletion strains, locus YML124C, strain tub3, stronger effect = lower value 0.999 | S. cerevisiae deletion strains, locus YMR058W, strain fet3, stronger effect = lower value 1 | S. cerevisiae deletion strains, locus YMR078C, strain ctf18, stronger effect = lower value 0.984 | S. cerevisiae deletion strains, locus YMR125W, strain sto1, stronger effect = lower value 0.969 | S. cerevisiae deletion strains, locus YMR129W, stronger effect = lower value 0.997 | S. cerevisiae deletion strains, locus YMR205C, strain PFK2, stronger effect = lower value 0.959 | S. cerevisiae deletion strains, locus YMR223W, strain ubp8, stronger effect = lower value 1.02 | S. cerevisiae deletion strains, locus YMR231W, strain pep5, stronger effect = lower value 1 | S. cerevisiae deletion strains, locus YMR263W, strain SAP30, stronger effect = lower value 0.987 | S. cerevisiae deletion strains, locus YMR307W, strain GAS1, stronger effect = lower value 0.961 | S. cerevisiae deletion strains, locus YNL067W, strain RPL9B, stronger effect = lower value 0.971 | S. cerevisiae deletion strains, locus YNL071W, strain lat1, stronger effect = lower value 1.01 | S. cerevisiae deletion strains, locus YNL153C, strain GIM3, stronger effect = lower value 0.952 | S. cerevisiae deletion strains, locus YNL183C, strain NPR1, stronger effect = lower value 0.967 | S. cerevisiae deletion strains, locus YNL209W, strain ssb2, stronger effect = lower value 1.01 | S. cerevisiae deletion strains, locus YNL233W, strain BNI4, stronger effect = lower value 0.941 | S. cerevisiae deletion strains, locus YNL248C, strain rpa49, stronger effect = lower value 1.01 | S. cerevisiae deletion strains, locus YNL250W, strain rad50, stronger effect = lower value 0.975 | S. cerevisiae deletion strains, locus YNL271C, strain bni1, stronger effect = lower value 0.991 | S. cerevisiae deletion strains, locus YNL298W, strain CLA4, stronger effect = lower value 0.997 | S. cerevisiae deletion strains, locus YNL307C, strain MCK1, stronger effect = lower value 0.995 | S. cerevisiae deletion strains, locus YNL322C, strain KRE1 (second series), stronger effect = lower value 0.995 | S. cerevisiae deletion strains, locus YNL322C, strain KRE1, stronger effect = lower value 0.996 | S. cerevisiae deletion strains, locus YNR049C, strain mso1, stronger effect = lower value 0.997 | S. cerevisiae deletion strains, locus YNR052C, strain pop2, stronger effect = lower value 0.996 | S. cerevisiae deletion strains, locus YOL006C, strain TOP1, stronger effect = lower value 0.928 | S. cerevisiae deletion strains, locus YOL012C, strain htz1 0.85 | S. cerevisiae deletion strains, locus YOL147C, strain pex11, stronger effect = lower value 1 | S. cerevisiae deletion strains, locus YOR001W, strain rrp6, stronger effect = lower value 1.01 | S. cerevisiae deletion strains, locus YOR061W, strain CKA2, stronger effect = lower value 0.969 | S. cerevisiae deletion strains, locus YOR069W, strain VPS5, stronger effect = lower value 1 | S. cerevisiae deletion strains, locus YOR070C, strain gyp1, stronger effect = lower value 1 | S. cerevisiae deletion strains, locus YOR080W, strain dia2, stronger effect = lower value 0.99 | S. cerevisiae deletion strains, locus YOR083W, strain WHI5, stronger effect = lower value 1.02 | S. cerevisiae deletion strains, locus YOR106W, strain vam3, stronger effect = lower value 1.01 | S. cerevisiae deletion strains, locus YOR136W, strain idh2, stronger effect = lower value 0.983 | S. cerevisiae deletion strains, locus YOR144C, strain elg1, stronger effect = lower value 0.994 | S. cerevisiae deletion strains, locus YOR184W, strain ser1, stronger effect = lower value 0.985 | S. cerevisiae deletion strains, locus YOR231W, strain MKK1, stronger effect = lower value 1.05 | S. cerevisiae deletion strains, locus YOR265W, strain rbl2, stronger effect = lower value 0.993 | S. cerevisiae deletion strains, locus YOR270C, strain vph1, stronger effect = lower value 1 | S. cerevisiae deletion strains, locus YOR290C, strain snf2, stronger effect = lower value 0.98 | S. cerevisiae deletion strains, locus YOR316C, strain cot1, stronger effect = lower value 0.986 | S. cerevisiae deletion strains, locus YPL051W, strain arl3, stronger effect = lower value 1.01 | S. cerevisiae deletion strains, locus YPL078C, strain atp4, stronger effect = lower value 1.01 | S. cerevisiae deletion strains, locus YPL106C, strain sse1, stronger effect = lower value 0.992 | S. cerevisiae deletion strains, locus YPL240C, strain hsp82, stronger effect = lower value 0.995 | S. cerevisiae deletion strains, locus YPL256C, strain CLN2, stronger effect = lower value 1.03 | S. cerevisiae deletion strains, locus YPR119W, strain clb2, stronger effect = lower value 0.985 | S. cerevisiae deletion strains, locus YPR141C, strain kar3, stronger effect = lower value 0.99 | S. cerevisiae deletion strains, locus YPR163C, strain tif3, stronger effect = lower value 0.996 | S. cerevisiae deletion strains, locus YPR167C, strain met16, stronger effect = lower value 0.991 | S. cerevisiae deletion strains, strain wtn01, stronger effect = lower value 1.02 | S. cerevisiae strains, strain wild type, stronger effect = lower value 0.983
